The record followed here is PubChem BioAssay (Tox21).

Inconclusive results are not listed. Where a call stands in place of a potency, no number is given. Active and inactive are the calls of the source. Calls follow the shape of the full dose curve.

This experiment can be described thus: p53 small molecule agonists, cell-based qHTS assay with human liver microsomes (AID 1963577).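 Also: p53 response element beta-lactamase reporter cells with liver microsomes plus NADPH.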 The following applies: HCT-116 p53RE-bla with human liver microsomes, ratio, 16 h; series mostly up to 66 µM; activation: at the top concentration. An excerpt: National Center for Advancing Translational Sciences [NCATS]
Division of Preclinical Innovation [DPI]
U.S. Environmental Protection Agency [EPA]
National Institutes of Environmental Health Sciences [NIEHS]
National Toxicology Program [NTP]
U.S. Food and Drug Administration [FDA]
p53, a tumor suppressor protein, is activated following cellular insult, including DNA damage and other cellular stresses. The activation of p53 regulates cell fate by inducing DNA repair, cell cycle arrest, apoptosis, or cellular senescence. The activation of p53, therefore, is a good indicator of DNA damage and other cellular stresses. […] The activation of the reporter gene under culture conditions can be detected by fluorescence intensity.
Tox21 Assay Protocol Summary:
The p53RE-bla cells were dispensed at 4,000cells/3ul/well in 1536-well black-clear bottom plates. After the assay plates were incubated at 37 C, 5% CO2 incubator for 5 hours, 23 nL of compounds dissolved in DMSO, positive controls or DMSO only was transferred to the assay plate. Following compound addition, 3 uL of human liver microsomes (XenoTech, Kansas City, KS) at final concentration of 0.5 mg/mL and 1uL of Beta-Nicotinamide adenine dinucleotide 2-phosphate (NADPH) at final concentration of 0.5 mg/mL were transferred to the assay plate. The plates were incubated at 37 C for 16 hours. 1 uL of LiveBLAzer detection mixture was added to each well and the plates were incubated at room temperature in the dark for 2 h.
For orientation: In qHTS, concentration-response curves come from the screen itself.
Consider `CCCC(O)C(CC)CO` (stereo not given), for which the Potency entry was “inactive”.

Consider `CC(=O)CCc1ccccc1`, for which the Potency result is “inactive”.

In the case of `CCCCCCCCOc1ccc(C(=O)c2ccccc2)c(O)c1`, the Potency result was “inactive”.

As to `Oc1c(Cl)cc(Cl)c(Cl)c1Cc1c(O)c(Cl)cc(Cl)c1Cl`, the Potency entry was “inactive”.

For the compound `Cc1cc(Cc2ccc(N)c(C)c2)ccc1N`, the Potency entry is “inactive”.

As for `CCCCCCCCCCCCCC[N+](C)(C)Cc1ccccc1`, the Potency entry is “inactive”.

As for `Cc1ccc(N)c(S(=O)(=O)O)c1`, the Potency entry was “inactive”.

`O=c1ccc2ccccc2o1`: the “activation” value is 16.8% [at 30.3 µM] (inactive).

With `CC(=O)OCc1ccc2c(c1)OCO2`, the “activation” value is -0.0395% (inactive).

As for `C=C1C2CCC(C2)C1(C)C` (stereo not given), the Potency result is “inactive”.

Consider `CCOC(=O)CC(=O)OCC`, for which the Potency result is “inactive”.

On to `Cc1ccc([N+](=O)[O-])cc1S(=O)(=O)O`, for which the Potency entry was “inactive”.

`CCO[Si](CCCNC(N)=O)(OCC)OCC`: the “activation” value was 3.57% (inactive).

As for `C#C[C@]1(O)CC[C@H]2[C@@H]3CCC4=Cc5oncc5C[C@]4(C)[C@H]3CC[C@@]21C`, the Potency result is “inactive”.

Turning to `O=C1CCc2ccccc2O1`, the Potency entry was “inactive”.

Take `CC(C)CC(=O)CC(C)CC(C)C` (stereo not given): the Potency result was “inactive”.

Consider `O=C(O)c1ccc2c(c1)C(=O)OC2=O`, for which the Potency result is “inactive”.

For the compound `c1ccc(OCCOc2ccccc2)cc1`, the Potency entry was “inactive”.

As for `Cc1cccc(O)c1`, the Potency result is “inactive”.

Regarding `c1ccc2cc(Nc3ccc(Nc4ccc5ccccc5c4)cc3)ccc2c1`, the “activation” value is 0.129% (inactive).

As to `O=C(O)c1ccccc1Nc1cccc(C(F)(F)F)c1`, the Potency entry was “inactive”.

Take `CCCCCCCCCCCCCCCC[N+](C)(C)Cc1ccccc1`: the Potency result was “inactive”.

With `Nc1cc([N+](=O)[O-])ccc1C(=O)O`, the Potency result is “inactive”.

`COC(=O)c1ccccc1O`: the Potency result was “inactive”.

In the case of `COc1ccccc1OCC(O)CO` (stereo not given), the Potency result was “inactive”.

As to `COCCOC(=O)c1ccccc1C(=O)OCCOC`, the Potency result was “inactive”.

Consider `C=Cc1cccc(C)c1`, for which the Potency entry was “inactive”.

As for `COC(=O)CCC(=O)OC`, the “activation” value was 1.62% (inactive).

With `CCCCNC(N)=O`, the “activation” value was -8.1% (inactive).

Consider `CC1=C(C)S(=O)(=O)CCS1(=O)=O`, for which the Potency result was “inactive”.

Take `Cc1cc(=O)[nH]c(=S)[nH]1`: the Potency entry is “inactive”.

As for `O=C(OCc1ccccc1)c1ccc(O)cc1`, the Potency result is “inactive”.

Consider `Clc1ccccn1`, for which the Potency result is “inactive”.

For `CCCCC/C=C\C/C=C\CCCCCCCC(=O)OC`, the “activation” value is -4.11% (inactive).

For `CN(C)CCC(c1ccccc1)c1ccccn1` (stereo not given), the Potency result was “inactive”.

As for `CC(C)(N)CO`, the Potency result is “inactive”.

Consider `Cc1ncc([N+](=O)[O-])n1CCO`, for which the Potency result was “inactive”.

Take `CCCCCCCCCC(=O)O`: the Potency result was “inactive”.

In the case of `Cc1ccnc2c1NC(=O)c1cccnc1N2C1CC1`, the Potency entry was “inactive”.

In the case of `COc1ccc2c(c1)c(CC(=O)O)c(C)n2C(=O)c1ccc(Cl)cc1`, the Potency result was “inactive”.
